Measurements taken from PubChem BioAssay AID588727 (Southern Research Specialized Biocontainment Screening …, 2011).
About 450 (0.13%) of roughly 350,000 compounds were called active. The rule behind the calls is not given here. These entries were drawn from the full list. Measured potencies and affinities stand elsewhere.

Assay: inhibitors of VEEV TC-83 cytopathic effect, confirmation, Vero cells (AID 588727)
Conditions: VEEV TC-83 cytopathic effect inhibition, at 20 µM
[1] = stronger effect = higher value unless noted
[2] = measured here: 10K pilot screen inhibition, stronger effect = higher value

COc1ccc(/C=N/Nc2nonc2N)cc1
inhibition [1]: 0.29% (inactive)

COc1ccc(C2c3c(ncn(CCCO)c3=N)Oc3ccc4ccccc4c32)cc1OC (stereo not drawn)
inhibition [1]: 4.99% (inactive)

COc1ccc(C2c3c(ncn(CCN4CCOCC4)c3=N)Oc3ccc4ccccc4c32)cc1OC (stereo not drawn)
inhibition [1]: 1.27% (inactive)

Cc1ccc2sc(NNC(=O)C3=COCCO3)nc2c1C
inhibition [1]: 2.26% (inactive)

CN(C)/C=C/C(=O)c1ccccc1OCc1cnc(Cl)s1
inhibition [1]: inactive

CC(C)(C)OC(=O)N1CCN(C(=O)c2[nH]cnc2C(=O)N[C@@H](Cc2ccccc2)C(=O)OCc2ccccc2)CC1
inhibition [1]: 2.09% (inactive)

CC(C)(C)OC(=O)[C@H](Cc1ccccc1)NC(=O)c1nc[nH]c1C(=O)N1CCN(c2ccccc2)CC1
inhibition [1]: 5.56% (inactive)

O=C(CSc1ncn[nH]1)N/N=C/c1ccc(Br)cc1
inhibition [1]: 0.58% (inactive)

Cc1ccccc1NC(=O)COC(=O)C1C2CC3OC(=O)C1C3C2 (stereo not drawn)
inhibition [1]: 0.18% (inactive)

Cc1nc2c(c(=O)n1CCC1=CCCCC1)c1nc3ccccc3nc1n2/N=C/c1ccccc1
inhibition [1]: inactive

Cc1onc(-c2ccccc2)c1-c1nnc(CN2CCN(S(=O)(=O)c3ccccc3F)CC2)o1
inhibition [1]: 7.39% (inactive)

Cc1ccc(C(=O)NCC(=O)Nc2ncccc2C)s1
inhibition [1]: inactive

COc1ccc(C(=O)NC(=O)Nc2ncccc2C)cc1
inhibition [1]: 3.84% (inactive)

CCCCc1nc2sc3c(c2c(=O)n1NC(=O)c1ccco1)CC(C)(C)OC3
inhibition [1]: 0.57% (inactive)

OCCNC(=S)NCc1ccccc1
inhibition [1]: 0.77% (inactive)

O=C(NCC(=O)N(c1cccc(F)c1)C(C(=O)NC1CCCC1)c1cccnc1)c1cccs1 (stereo not drawn)
inhibition [1]: inactive

Cc1sc2nc(CN(C(=O)c3cccs3)C3CCCC3)[nH]c(=O)c2c1C
inhibition [1]: 5.66% (inactive)

O=C(C1CCCCC1)N(Cc1nc2sc3c(c2c(=O)[nH]1)CCCC3)Cc1cccs1
inhibition [1]: 2.95% (inactive)

Cc1ccc(-c2ccc(/C=N\n3cnnc3)o2)c(Br)c1
inhibition [1]: 1.33% (inactive)

S=c1[nH]nc(-c2ccccn2)n1/N=C/c1ccc(-c2ccccc2Cl)o1
inhibition [1]: 24.7% (inactive)

S=c1[nH]nc(-c2cccc(Cl)c2)n1/N=C/c1ccc(-c2ccccc2Br)o1
inhibition [1]: 23.7% (inactive)

Cc1n[nH]c(=S)n1/N=C/c1ccc(-c2ccccc2[N+](=O)[O-])o1
inhibition [1]: 2.62% (inactive)

Cc1nnc(C)n1/N=C/c1ccc(-c2ccccc2Cl)o1
inhibition [1]: inactive

Clc1ccccc1-c1ccc(/C=N/n2cnnc2)o1
inhibition [1]: 1.39% (inactive)

COc1ccc(CNC(=O)CNC(C)c2ccc(F)cc2)cc1 (stereo not drawn)
inhibition [1]: inactive

O=C(Cn1nc(Cc2cccnc2)c2ccccc2c1=O)NCc1ccc(F)cc1
inhibition [1]: 0% [measured here: 10K pilot screen inhibition, stronger effect = higher value] | outcome [1]: inactive

Cc1ccc(NC(=O)CSc2ncn[nH]2)cc1S(=O)(=O)N1CCOCC1
inhibition [1]: 0.49% (inactive)

O=C(CNS(=O)(=O)c1ccccc1)OCc1cccc([N+](=O)[O-])c1
inhibition [1]: 6.33% (inactive)

CN1CCN(c2nc3c(c(=O)[nH]c(=O)n3C)n2CCOc2ccccc2)CC1
inhibition [1]: 1.82% (inactive)

COC(=O)C(NC(=O)CCC(=O)N[C@@H](C(=O)OC)c1ccccc1)c1ccccc1 (stereo partly drawn)
inhibition [1]: 0.43% (inactive)

O=C(Nc1ccccc1Cl)OC1CCCCC1
inhibition [1]: 0.52% (inactive)

Cc1c(C(=O)N(C)Cc2ccc(OC(F)F)cc2)oc2ccccc12
inhibition [1]: inactive

Cn1c(=O)c2c(nc(N/N=C/c3c(O)n(C4CCCCC4)c(=S)[nH]c3=O)n2C)n(C)c1=O
inhibition [1]: 0.22% (inactive)

C/C(=N\NC(=O)c1ccncc1)c1c(O)n(Cc2ccccc2)c(=O)[nH]c1=O
inhibition [1]: 2.16% (inactive)

CNc1ccc(Br)cc(C(=O)/C=C/c2ccc3c(c2)OCO3)c1=O
inhibition (stronger effect = higher value): 7.74% (inactive) | inhibition [2]: 6.21%

CNc1ccc(Br)cc(C(=O)/C=C/c2ccc(OC)cc2)c1=O
inhibition [1]: 7.55% (inactive)

CNc1ccc(Br)cc(C(=O)/C=C/c2ccc(OC)cc2OC)c1=O
inhibition (stronger effect = higher value): 1.14% (inactive) | inhibition [2]: 6.96%

CNc1ccc(Br)cc(C(=O)/C=C/c2cccc(OC)c2OC)c1=O
inhibition [1]: 13.1% (inactive)

CNc1nc(C)c(C#N)c(-c2ccccc2)c1C(C)=O
inhibition [1]: 0.76% (inactive)

CC[C@]12c3[nH]c4ccccc4c3CCN1C(=O)C(CC(=O)NCCC1=CCCCC1)C[C@@H]2C(=O)N1CCN(C(=O)c2ccco2)CC1 (stereo partly drawn)
inhibition [1]: inactive

CC(C)c1c(C(=O)N/N=C/c2ccc(OCc3ccccc3)cc2)nnn1-c1nonc1N
inhibition [1]: 2.29% (inactive)

FC(F)(F)c1cccc(Cc2noc(CN(Cc3ccccn3)CC3CCCO3)n2)c1 (stereo not drawn)
inhibition [1]: 6.18% (inactive)

CCc1ccccc1NC(=O)C1=CN2CCS(=O)(=O)N=C2C=C1
inhibition [1]: 4.92% (inactive)

COC(=O)c1ccc(CSc2ccccc2NC(=S)Nc2cccc(SC)c2)o1
inhibition [1]: 5.66% (inactive)

COC(=O)[C@@H](Cc1ccccc1)NC(=O)CC[C@H]1O[C@@H](n2cc(C)c(=O)[nH]c2=O)C[C@@H]1O
inhibition [1]: inactive
